Laboratory results published in PubChem BioAssay (NCATS).
Inconclusive results are not listed. A number with no mark means an inactive call. Calls of active or inactive are those of the source. The call rests on the fitted dose curve; in most records, active means well fitted cell-killing curve with a large enough effect; inconclusive means small, poorly fitted or top-dose-only effect, or effect the other way; inactive means flat fitted curve, though single readings scatter.

Tested on: SKOV3
Experiment: Primary qHTS to identify gynecologic anti-cancer compounds using libraries of approved drugs and bioactive compounds (AID 1345084); further: nearly all actives have a fitted effect of over 55% in size
Settings: Gynecologic cancer cell panel viability, ATPlite luminescence, 48 h; series mostly up to 57.5 µM; activity change, negative = cytotoxicity: at the top concentration
Summary of the method: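 Five-point cytotoxicity, 48 h drug exposure at 37 C, 5% CO2, on cells seeded 16 h beforehand. ATP content read by ATPlite luminescence.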
On the % scale 0 is the no-effect control and ±100 the full control effect; potency means the concentration at half of the fitted maximal effect.

**Q.** `COc1ccccc1OCCNCC(O)CCOc1cccc2[nH]c3ccccc3c12` (centres undefined) was tested. Which “activity change, negative = cytotoxicity” value did it give?
**A.** The value was 8.39%.

**Q.** Which “activity change, negative = cytotoxicity” value does the source give for `O=C1COC2(CCN(S(=O)(=O)c3ccc(-c4ccc5cccnc5c4)cc3)CC2)CN1C1CC1` here?
**A.** The value was 8.21%.

**Q.** How did the “activity change, negative = cytotoxicity” value turn out when `CC(C)c1ccc(NC(=O)Cn2cnc3c2c(=O)n(C)c(=O)n3C)cc1` was run?
**A.** The value was 15.1%.

**Q.** `CC(C)(C)C1CCN(C(=O)n2ncc(C(O)(c3ccccc3)c3ccccc3)n2)CC1` was tested. Which “activity change, negative = cytotoxicity” value did it give?
**A.** The value was -18.8%.

**Q.** `COc1ccc(NC(=O)c2ccc(C(=N)N(C)C)cc2)c(C(=O)Nc2ccc(Cl)cn2)c1` was tested. Which “activity change, negative = cytotoxicity” value did it give?
**A.** The value was -2.18%.

**Q.** With `CC(C)=CCC/C(C)=C/COCC1OC(n2ccc(=O)[nH]c2=O)C(O)C1O` (centres undefined) as the compound, how does the “activity change, negative = cytotoxicity” value read?
**A.** The value was -9.41% [at 38.5 µM].

**Q.** For `CCOc1cc(C(C)(C)C)ccc1C1=NC(C)(c2ccc(Cl)cc2)C(C)(c2ccc(Cl)cc2)N1C(=O)N1CCN(CCCS(C)(=O)=O)CC1` (centres undefined), which “activity change, negative = cytotoxicity” value is on record?
**A.** Its value is 4.58%.

**Q.** How did the “activity change, negative = cytotoxicity” value turn out when `CC(C)(C)NC(=O)[C@H]1CC[C@H]2[C@@H]3CC[C@H]4NC(=O)CC[C@]4(C)[C@H]3CC[C@]12C` was run?
**A.** The value was 24.9%.

**Q.** `COc1ccc(-c2cnc3c(-c4cccc5ncccc45)cnn3c2)cc1` was tested. Which “activity change, negative = cytotoxicity” value did it give?
**A.** The value was -26.2%.

**Q.** With `CCOC(=O)c1cnn(-c2ccccc2)c1NC(=O)c1cc2nc(-c3ccco3)cc(C(F)(F)Cl)n2n1` as the compound, how does the “activity change, negative = cytotoxicity” value read?
**A.** The value was 20.3%.

**Q.** Which Potency does the source give for `C=C(C)C(=O)OC1CC2(C)OC(=CC2=O)C(=C)CC2OC(=O)C(=C)C12` (centres undefined) here?
**A.** Its Potency is 10 µM (active).

**Q.** Which “activity change, negative = cytotoxicity” value does the source give for `C[C@]12CC[C@@H]3c4ccc(O)c(O)c4CC[C@H]3[C@@H]1CCC2=O` here?
**A.** Its value is 6.82%.

**Q.** For `Cc1cc2c(F)c(Oc3ncnn4cc(OCC(C)OC(=O)C(C)N)c(C)c34)ccc2[nH]1` (centres undefined), which “activity change, negative = cytotoxicity” value is on record?
**A.** The value was 4.24%.

**Q.** How did the “activity change, negative = cytotoxicity” value turn out when `COc1c(C(O)CC(C)C)ccc2c1C(=O)OCc1cc(C)cc(O)c1O2` (centres undefined) was run?
**A.** Its value is -3.73% [at 38.5 µM].

**Q.** How did the “activity change, negative = cytotoxicity” value turn out when `O=C(NCCCN1CCC2(CC1)OCc1ccccc12)[C@H]1CCCN1Cc1ccccc1` was run?
**A.** The value was -3.39%.

**Q.** With `O=C(NCCN1CCC(n2c(=O)[nH]c3ccccc32)CC1)c1cc2cc(F)ccc2[nH]1` as the compound, how does the “activity change, negative = cytotoxicity” value read?
**A.** The value was 0.0751%.

**Q.** For `CCCCCc1ccc(/C=C/C(=O)Nc2cc(Cl)ccc2C(=O)O)cc1`, which “activity change, negative = cytotoxicity” value is on record?
**A.** Its value is -5.48%.

**Q.** Which “activity change, negative = cytotoxicity” value does the source give for `CCCc1cc(C)n(C)c(=O)c1CN(C)C(=O)c1cc(-c2ccc(N3CCN(C(C)C)CC3)nc2)cc2c1cnn2C(C)C` here?
**A.** The value was -0.338%.

**Q.** How did the “activity change, negative = cytotoxicity” value turn out when `C=CC(C)(O)CC/C=C(/C)COC(=O)C(C)C1CCC(C)(C=C)O1` (centres undefined) was run?
**A.** Its value is -8.33% [at 38.5 µM].

**Q.** How did the activity change, negative = cytotoxicity turn out when `COc1c(C)cc(NC(=O)c2nn(Cc3ccc(F)cc3)c3c2CN(C(=O)c2ccc[nH]2)C[C@]3(C)C(N)=O)cc1C` was run?
**A.** The activity change, negative = cytotoxicity was -24.2% [at 11.6 µM].

**Q.** How did the “activity change, negative = cytotoxicity” value turn out when `C=C1C(=O)O[C@@H]2C(OC(=O)/C(C)=C\C)/C(C)=C\C(=O)/C=C(\C)C[C@H](O)[C@@H]12` (some centres undefined) was run?
**A.** The value was 0% [at 38.5 µM].

**Q.** How did the “activity change, negative = cytotoxicity” value turn out when `C[C@@]12C(=O)N(c3ccc(C(=O)Nc4cccc5cccnc45)cc3)C(=O)[C@@H]1[C@@H]1C=C[C@H]2C1` was run?
**A.** Its value is 7.38%.

**Q.** For `CC(=O)O[C@]1(C(C)=O)CC[C@H]2[C@@H]3CCC4=CC(=O)CCC4=C3[C@@H](c3ccc(N(C)C)cc3)C[C@@]21C`, which “activity change, negative = cytotoxicity” value is on record?
**A.** Its value is 8.73%.

**Q.** For `CC(C)S(=O)(=O)NC[C@H](C)c1ccc(-c2ccc(CCNS(C)(=O)=O)cc2)cc1`, which Potency is on record?
**A.** The Potency was 17.8 µM (active).

**Q.** `Cc1ccc(C(C)C)c(O[C@@H]2O[C@H](CO)[C@@H](O)[C@H](O)[C@H]2O)c1` was tested. Which “activity change, negative = cytotoxicity” value did it give?
**A.** The value was -0.276% [at 38.5 µM].

**Q.** For `CC(OC1OCCN(Cc2n[nH]c(=O)[nH]2)C1c1ccc(F)cc1)c1cc(C(F)(F)F)cc(C(F)(F)F)c1` (centres undefined), which “activity change, negative = cytotoxicity” value is on record?
**A.** Its value is -31%.

**Q.** For `COCCCNC(=O)c1ccc(Cn2c(=O)c3ccccc3n(Cc3ccc(C(C)C)cc3)c2=O)cc1`, which “activity change, negative = cytotoxicity” value is on record?
**A.** Its value is 14.5%.

**Q.** For `CN1CCC(NC(=O)c2cc(-c3c(O)cc(O)cc3Oc3ccc([N+](=O)[O-])cc3)on2)CC1`, which Potency is on record?
**A.** Its Potency is 1.58 µM (active).

**Q.** How did the “activity change, negative = cytotoxicity” value turn out when `Nc1nc2c(ncn2C2OC3COP(=O)(O)OC3C2O)c(=O)[nH]1` (centres undefined) was run?
**A.** The value was 19.3%.

**Q.** With `CC(=O)O[C@H]1CC[C@]2(C)[C@H]3CC[C@]4(C)Oc5oc(C)cc(=O)c5C[C@H]4[C@]3(C)CC[C@H]2C1(C)C` as the compound, how does the “activity change, negative = cytotoxicity” value read?
**A.** Its value is 1.95% [at 25.3 µM].

**Q.** For `C/C=C(/C)C(=O)OC1C=C2C3C(C)C(C)C(OC(=O)C(C)C(C)O)CC3(C)CCC2(C)C2(C)CC(OC(C)=O)C3C(C)(C)C(O)C(=O)CC3(C)C12` (centres undefined), which “activity change, negative = cytotoxicity” value is on record?
**A.** The value was 2.04% [at 25.3 µM].

**Q.** For `COC1C(OC(=O)/C=C/C=C/C=C/C=C/C(=O)O)CCC2(CO2)C1C1(C)OC1CC=C(C)C` (centres undefined), which “activity change, negative = cytotoxicity” value is on record?
**A.** Its value is -1.97% [at 25.3 µM].

**Q.** With `COC1C=C(C)C(O)(CO)C2(C)CCCC(C)(C)C12` (centres undefined) as the compound, how does the “activity change, negative = cytotoxicity” value read?
**A.** The value was 14.8%.

**Q.** Which activity change, negative = cytotoxicity does the source give for `C[C@H]1CC[C@@]2(OC1)O[C@H]1CC3[C@@H]4CC[C@@H]5C[C@@H](O[C@@H]6O[C@H](CO)[C@@H](O[C@@H]7O[C@H](CO[C@@H]8OC[C@@H](O)[C@H](O)[C@H]8O)[C@@H](O[C@@H]8O[C@H](CO)[C@H](O)[C@H](O)[C@H]8O)[C@H](O)[C@H]7O)[C@H](O)[C@H]6O)CC[C@]5(C)C4CC[C@]3(C)[C@H]1[C@@H]2C` (some centres undefined) here?
**A.** Its activity change, negative = cytotoxicity is 11% [at 11.6 µM].

**Q.** `CCC(CC)(NC(=O)C(C)C)C(=O)N[C@@H](CCCN=C(N)N)C(=O)NC1(C(=O)NC(c2ccc(F)cc2)c2ccc(F)cc2)CCCC1` was tested. Which “activity change, negative = cytotoxicity” value did it give?
**A.** Its value is 0.0653%.

**Q.** For `COc1ccc(S(=O)(=O)Nc2c(C)cc(C)cc2C)cc1`, which “activity change, negative = cytotoxicity” value is on record?
**A.** Its value is -9.57%.

**Q.** How did the “activity change, negative = cytotoxicity” value turn out when `CC(C)OC(=O)N1CCC(Oc2ncnc3c2cnn3-c2ccc(S(C)(=O)=O)cc2F)CC1` was run?
**A.** The value was -0.452%.

**Q.** With `O=C(NCCO)c1cccc(-c2cc(Nc3ccc(OC(F)(F)F)cc3)ncn2)c1` as the compound, how does the “activity change, negative = cytotoxicity” value read?
**A.** Its value is -4.52%.

**Q.** How did the “activity change, negative = cytotoxicity” value turn out when `Cc1ccc(-c2c(C(=O)CCl)n(CCCO)c3ncnc(N)c23)cc1` was run?
**A.** The value was -24.3%.
